# According to PubChem BioAssay (EPA / NIEHS):
# Active and inactive are the calls of the source. The calls were made as follows: active = hit-call score of the fitted dose curve at least 0.9, where 1 is the maximum; inactive = score below 0.9.
# Test: ATG_EGR_CIS: Attagene CIS-FACTORIAL HepG2 Assay for human Early Growth Response 1 (EGR1) (AID 2282938)
# Conditions: HepG2 Attagene CIS-FACTORIAL EGR reporter mRNA; actives raise or lower the signal
# Summary of the method: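 Read-out: fluorescent reporter-mRNA fragments resolved by capillary electrophoresis after RT-PCR, 24 h post-dose in transiently transfected HepG2. Endogenous transcription-factor activity reported via cis-element-regulated reporter units; gain or loss fitted relative to DMSO.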
SMILES,outcome,AC50
CCCSP(=S)(OCC)Oc1ccc(SC)cc1 (stereo not drawn),inactive,–
COCC(=O)N(c1c(C)cccc1C)[C@H](C)C(=O)OC,inactive,–
Cc1cc(C)cc(C)c1,inactive,–
CCOP(=S)(OCC)SCSc1cc(Cl)ccc1Cl,inactive,–
C=CC(=O)[O][Sn]([CH2]CCC)([CH2]CCC)[CH2]CCC,–,0.412 µM (active)
N#CS,inactive,–
C1CN2CCN1CC2,inactive,–
CCC[N+](CCC)(CCC)CCC,inactive,–
O=c1nc(O)n(Cl)c(=O)n1Cl,inactive,–
O=NN1CCOCC1,inactive,–
CCOP(=S)(OCC)SCS(=O)(=O)C(C)(C)C,inactive,–
CC(c1ccc(O)cc1)c1ccc(O)cc1,inactive,–
COc1nn(C(=O)NS(=O)(=O)c2ccccc2OC(F)(F)F)c(=O)n1C,inactive,–
CC(C)[N+](=O)[O-],inactive,–
CC1(C)[C@H](C(=O)O[C@H](C#N)c2cccc(Oc3ccccc3)c2)[C@@H]1/C=C(\Cl)C(F)(F)F,inactive,–
C=C(C)[C@@H]1CC=C(C=O)CC1,inactive,–

SMILES,outcome,AC50
Brc1ccc(Br)cc1,inactive,–
CC(C)O.CC(C)O.OCCN(CCO)CCO.OCCN(CCO)CCO.[Ti],inactive,–
CCCCCCCCCCCCCl,inactive,–
CCOc1cc(C=O)ccc1O,inactive,–
O=S(=O)(C(Cl)(Cl)Cl)C(Cl)(Cl)Cl,–,17.3 µM (active)
CC(C)(C)c1ccccc1O,–,156 µM (active)
O=C(Cc1ccccc1)OCCc1ccccc1,inactive,–
OCCN(CCO)CCO,inactive,–
OC[C@@H](O)[C@H]1O[C@@H]2O[C@H](C(Cl)(Cl)Cl)O[C@@H]2[C@H]1O,inactive,–
Oc1c(Cl)cc(Cl)cc1Cl,inactive,–
C[N+](C)(C)Cc1ccccc1,inactive,–
CC1(C)[C@H](/C=C2\CCSC2=O)[C@@H]1C(=O)OCc1coc(Cc2ccccc2)c1,–,19 µM (active)
O=C(CBr)c1ccc(O)cc1,inactive,–
C#CCOC(=O)/C=C(C)/C=C/CC(C)CCCC(C)C (stereo not drawn),inactive,–
CC(C)(C1CCC(O)CC1)C1CCC(O)CC1 (stereo not drawn),inactive,–

# Test: ATG_M_19_CIS: Attagene CIS-FACTORIAL HepG2 Assay for M19 Transcription Factor (Internal Marker) (AID 2282939)
# Conditions: HepG2 Attagene CIS-FACTORIAL M19 internal marker reporter; actives raise or lower the signal
# Summary of the method: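 Signals come from fluorescence of labelled reporter-specific PCR fragments resolved by capillary electrophoresis, following 24 h treatment of HepG2 cells transfected with cis-promoter reporter units; activity was fitted in both directions relative to DMSO.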
SMILES,outcome,AC50
CCCSP(=S)(OCC)Oc1ccc(SC)cc1 (stereo not drawn),inactive,–
COCC(=O)N(c1c(C)cccc1C)[C@H](C)C(=O)OC,inactive,–
Cc1cc(C)cc(C)c1,inactive,–
CCOP(=S)(OCC)SCSc1cc(Cl)ccc1Cl,inactive,–
C=CC(=O)[O][Sn]([CH2]CCC)([CH2]CCC)[CH2]CCC,inactive,–
Cc1cccc(OP(=O)(Oc2cccc(C)c2)Oc2cccc(C)c2)c1,inactive,–
C1CN2CCN1CC2,inactive,–
CCC[N+](CCC)(CCC)CCC,inactive,–
O=C(O)CC(O)(CC(=O)O)C(=O)O,inactive,–
CCOP(=S)(OCC)SCS(=O)(=O)C(C)(C)C,inactive,–
CC(c1ccc(O)cc1)c1ccc(O)cc1,inactive,–
COc1nn(C(=O)NS(=O)(=O)c2ccccc2OC(F)(F)F)c(=O)n1C,inactive,–
CC(C)[N+](=O)[O-],inactive,–
C=C(C)[C@@H]1CC=C(C=O)CC1,inactive,–
CC1CC(=O)O1 (stereo not drawn),inactive,–
Brc1ccc(Br)cc1,inactive,–

SMILES,outcome,AC50
CCCCCCCCCCCCCl,inactive,–
CCOc1cc(C=O)ccc1O,inactive,–
CC(C)(C)c1ccccc1O,inactive,–
O=C(N[C@H]1CN2CCC1CC2)c1ccc2c(c1)OCCO2,inactive,–
O=C(Cc1ccccc1)OCCc1ccccc1,inactive,–
OCCN(CCO)CCO,inactive,–
OC[C@@H](O)[C@H]1O[C@@H]2O[C@H](C(Cl)(Cl)Cl)O[C@@H]2[C@H]1O,inactive,–
Oc1c(Cl)cc(Cl)cc1Cl,inactive,–
C[N+](C)(C)Cc1ccccc1,inactive,–
OC(Cc1ccccc1Cl)(Cn1[nH]cnc1=S)C1(Cl)CC1 (stereo not drawn),–,64.6 µM (active)
CCCCS(=O)(=O)Cl,inactive,–
CC1(C)[C@H](/C=C2\CCSC2=O)[C@@H]1C(=O)OCc1coc(Cc2ccccc2)c1,inactive,–
C=CC(F)(C(F)(F)F)C(F)(F)C(F)(F)F (stereo not drawn),inactive,–
O=C(CBr)c1ccc(O)cc1,inactive,–
C#CCOC(=O)/C=C(C)/C=C/CC(C)CCCC(C)C (stereo not drawn),inactive,–
CC(C)(C1CCC(O)CC1)C1CCC(O)CC1 (stereo not drawn),inactive,–
